# Measured values from PubChem BioAssay AID1851 (National Center for Advancing Translational Sciences (NCATS), 2009).
# “And” between values parts separate entries of the source, which are not always exact repeats. Equal values may be shown once. About 2,600 (16%) of roughly 16,000 compounds were called active. Inconclusive results (about 20%) are left out. The call rests on the fitted dose curve; in most records, active means well fitted curve in the direction sought with a large enough effect; inconclusive means small, poorly fitted or top-dose-only effect, or effect the other way; inactive means no such curve, though single readings can be large or run the other way. What follows is part of a selection rich in actives, with near analogues and random picks from the rest.
# Biological target: Cytochrome P450 2D6 (Homo sapiens) (UniProt P10635)
# Sequence (P10635 whole entry, looked up): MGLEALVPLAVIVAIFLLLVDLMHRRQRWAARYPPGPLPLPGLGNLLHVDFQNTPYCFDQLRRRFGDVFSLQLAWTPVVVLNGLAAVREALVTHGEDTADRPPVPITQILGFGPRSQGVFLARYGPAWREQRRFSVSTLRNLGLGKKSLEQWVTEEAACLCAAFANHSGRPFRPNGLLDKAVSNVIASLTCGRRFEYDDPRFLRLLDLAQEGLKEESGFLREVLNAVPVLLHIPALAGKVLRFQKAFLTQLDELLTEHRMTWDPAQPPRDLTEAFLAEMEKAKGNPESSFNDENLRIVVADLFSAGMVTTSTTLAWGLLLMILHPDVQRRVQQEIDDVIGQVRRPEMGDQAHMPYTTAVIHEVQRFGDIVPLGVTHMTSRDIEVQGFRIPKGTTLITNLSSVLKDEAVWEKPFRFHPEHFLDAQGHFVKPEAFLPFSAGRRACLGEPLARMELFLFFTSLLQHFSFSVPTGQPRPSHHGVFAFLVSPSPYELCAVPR
# Assay: Cytochrome panel assay with activity outcomes
# Conditions: recombinant CYP, pro-luciferin dealkylation, luminescence, p450-cyp2d6; series mostly up to 57.1 µM; activity, negative = inhibition: at the top concentration
# On the % scale 0 is the no-effect control and ±100 the full control effect.
Structure (SMILES),AC50,"activity, negative = inhibition"
CC(C)CNCCc1ccccn1,,-13.8% [at 11.4 µM] (inactive)
CC(O)(CS(=O)(=O)c1cccc(C(F)(F)F)c1)C(=O)Nc1cccc(C(F)(F)F)c1 (stereo not drawn),inactive,
C[C@@]12CC[C@H]3[C@@H](CCC4=C(O)C(=O)CC[C@]43C)[C@H]1CCC2=O,,-13.5% (inactive)
COc1ccc2c(c1)C13CCCC[C@@H]1C(C2)N(C)CC3 (stereo partly drawn),3.98 µM (active),
CO[C@@H]1CC=C2CCN3CCC4=C(CC(=O)OC4)[C@]23C1,,-6.15% (inactive)
CC(=NCCN1CCOCC1)c1c(O)n(Cc2ccccc2)c(=O)[nH]c1=O,,-0.802% (inactive)
C/C(=N\OC(=O)NC(C)C)c1sc(-c2ccccc2)nc1C,,-28.9% (inactive)
O=C(Oc1ccccc1)N1CCC2(CCN(Cc3ccncc3)CC2)CC1,,-7.62% (inactive)
CN1[C@@H]2CC[C@H]1CC(O[C@@H](c1ccccc1)c1ccc(Cl)cc1)C2 (stereo partly drawn),1.26 µM (active) and 1.58 µM (active),
CCn1cnc2c(Nc3cccc(Cl)c3)nc(N[C@@H]3CCCC[C@H]3N)nc21,25.1 µM (active),
c1ccc(CCN2CCCCCC2)nc1,,-18.4% [at 11.4 µM] (inactive)
Nc1ccccc1O.O.O=C(O)[C@H]1[O][Sb][O][C@H]1C(=O)O,,-5.13% [at 11.4 µM] (inactive)
O=[N+]([O-])c1ccc2nc(N3CCNCC3)ccc2c1,,-12.8% (inactive)
CNC[C@H](O)c1ccc(O)c(OC)c1,,-1.02% [at 25.6 µM] (inactive)
NCCCC[C@H](N[C@@H](CCc1ccccc1)C(=O)O)C(=O)N1CCC[C@H]1C(=O)O,,10.4% [at 25.6 µM] (inactive)
CC[C@]1(C2=NCCN2)Cc2ccccc2O1,12.6 µM (active),
CNC[C@H](O)c1ccc(O)cc1,,2.97% [at 25.6 µM] (inactive)
N/C(=N\N=C/c1ccc(-c2ccc(O)c(C(=O)O)c2)o1)N[N+](=O)[O-],,-7.29% (inactive)
C[C@@H]1[C@@H]2Cc3ccc(O)cc3[C@@]1(C)CCN2CC1CC1,31.6 µM (active),
CCCc1cc2c(n1Cc1ccc(C)cc1)C(C)C1CN(C(=O)c3ccccc3)C(C)(C(=O)OC)C21 (stereo not drawn),,-18% (inactive)

Structure (SMILES),AC50,"activity, negative = inhibition"
CN1Cc2c(ccc3c2OCO3)[C@@H]2[C@@H](O)Cc3cc4c(cc3[C@@H]21)OCO4,0.2 µM (active),
NS(=O)(=O)c1ccc(-c2ccc([As](=O)(O)O)cc2)cc1,,16.2% [at 11.4 µM] (inactive)
COc1cc(OC)c(/C=C2/C(=O)Nc3ccccc32)c(OC)c1,,2.82% (inactive)
C[C@](N)(CCP(=O)(O)O)C(=O)O,,8.58% (inactive)
O=c1c2ccccc2c2ccccc2c(=O)n1-c1cc2c3ccccc3ccc2c2ccccc12,,2.85% [at 11.4 µM] (inactive)
COC(=O)N1CCC2(CCN(CC(C)C)CC2)CC1,10 µM (active),
CCSCC[C@H](N)C(=O)O,,2.98% [at 11.4 µM] (inactive)
O=C(O)c1ccccc1Nc1cccc(C(F)(F)F)c1,,-2.93% [at 25.6 µM] (inactive)
CCN1CCN(Cc2cc(OC)c(OC)cc2[N+](=O)[O-])CC1,6.31 µM (active),
CC(Oc1ccc(-c2ccccc2)cc1)C(=O)O (stereo not drawn),,-18.2% (inactive)
Oc1ccc2[nH]cc(CCCCN3CC=C(c4ccccc4)CC3)c2c1,,-0.13% (inactive)
O=C(O)c1nn(Cc2ccc(Cl)cc2Cl)c2ccccc12,inactive,
COC[C@H]1OC(=O)c2coc3c2[C@@]1(C)C1=C(C3=O)[C@H]2CCC(=O)[C@@]2(C)C[C@H]1OC(C)=O,,-0.794% (inactive)
NNC(=O)c1ccc(O)cc1,,-8.63% (inactive)
CN1C[C@H](CO)C=C2c3cccc4[nH]cc(c34)C[C@@H]21,0.126 µM (active),
CC(C)[N+](C)(CCOC(=O)C1c2ccccc2Oc2ccccc21)C(C)C,31.6 µM (active) and 1.26 µM (active),
COCCn1c(SCc2nc3sc(C(=O)OC)c(C)c3c(=O)[nH]2)nc2ccccc21,10 µM (active),
O=P(Nc1c(Cl)cccc1Cl)(c1ccccc1)c1nc2c(s1)CCCC2 (stereo not drawn),,-6.06% (inactive)
O=C(O)C[C@H]1NCc2cc3ccccc3nc21,,3.21% [at 11.4 µM] (inactive)
COc1ccc2c(c1)CN([C@H](C)[C@@H]1CC[C@@H]3[C@H]4CC[C@H]5C[C@@H](O)CC[C@@]5(C)[C@H]4CC[C@]31C)CO2,3.16 µM (active),

Structure (SMILES),AC50,"activity, negative = inhibition"
C[C@H](N)Cc1c[nH]c2ccc(OCc3cccs3)cc12,0.794 µM (active),
COC(=O)[C@@]1(Cc2ccc(F)cc2)[C@H]2c3cc(C(=O)N(C)C)[nH]c3C[C@H]2CN1C(=O)c1ccccc1,,-16.4% (inactive)
C[C@@H]1O[C@@H](O[C@H]2C[C@@H](O)[C@]3(CO)[C@@H]4[C@@H](O)C[C@]5(C)[C@H]([C@@H]6COC(=O)C6)CC[C@@]5(O)[C@H]4CC[C@@]3(O)C2)[C@H](O)[C@H](O)[C@@H]1O,,3.18% (inactive)
CC(C)CNC(=S)NC1CC2CCCC(C1)N2Cc1ccco1 (stereo not drawn),2 µM (active),
O=C(O)[C@@H]1[C@H](C(=O)O)[C@]2(Cl)C(Cl)=C(Cl)[C@@]1(Cl)C2(Cl)Cl,,-8.74% [at 11.4 µM] (inactive)
CN[C@H](Cc1ccccc1)c1cccc(OC)c1O,0.0398 µM (active),
CC(C)[C@@]1(NC(=O)[C@@H]2C[C@H]3c4cccc5[nH]cc(c45)C[C@@H]3N(C)C2)O[C@@]2(O)[C@H]3CCCN3C(=O)[C@H](Cc3ccccc3)N2C1=O,,-17.1% (inactive)
O=C(CCCC1=NS(=O)(=O)c2ccccc2N1)N1CCC2(CC1)OCCO2,,8.08% (inactive)
CN1C(=O)COc2c(C(=O)N[C@@H]3CN4CCC3CC4)cc(Cl)cc21,,6.82% (inactive)
COc1ccc2cc1Oc1ccc(cc1)C[C@H]1c3cc(c(OC)cc3CCN1C)Oc1c(OC)c(OC)cc3c1[C@@H](C2)N(C)CC3,,-16.9% [at 11.4 µM] (inactive)
COc1cc2c(cc1OC)[C@@]13CCN4C=C5CCO[C@H]6CC(=O)N2[C@@H]1[C@@H]6[C@H]5C[C@H]43,,9.01% [at 11.4 µM] (inactive)
CC(C)C(=O)CP(=O)(O)O,,-4.98% [at 11.4 µM] (inactive)
O=c1cc(-c2ccc(O)c(O)c2)oc2cc(O)cc(O)c12,,-1.91% [at 25.6 µM] (inactive)
C[C@@]12CC[C@@H]3[C@@H](CC[C@H]4C[C@@H](O)CC[C@]43C)[C@H]1CC[C@@H]2c1cc(C(F)(F)F)n[nH]1,,-7.84% [at 11.4 µM] (inactive)
CN(C)[C@@H]1C(=O)C(C(N)=O)=C(O)[C@]2(O)C(=O)C3=C(O)c4c(O)cccc4[C@](C)(O)[C@H]3C[C@@H]12,,-6.07% [at 11.4 µM] (inactive)
NC(N)=NCCC[C@H](N)C(=O)O,,8.61% (inactive)
CCOC(=O)c1cncn1[C@@H](C)c1ccccc1,,-4.3% [at 25.6 µM] (inactive)
CCN(CC)c1ncnc2c1ncn2[C@@H]1O[C@@H](COP(=O)(O)OP(=O)(O)C(Br)(Br)P(=O)(O)O)[C@H](O)[C@H]1O,0.631 µM (active),
